According to PubChem BioAssay AID2100 (National Center for Advancing Translational Sciences (NCATS), 2009):
Among all 300,000 compounds or so, about 1,200 (0.4%) were called active. Entries that show only a call come without a potency. Not shown: some 3% with an inconclusive outcome. Calls come from the whole dose curve; as a rule, active = well fitted inhibition curve with a large enough effect; inconclusive = small, poorly fitted or top-dose-only effect, or another doubt; inactive = no such curve, though single readings can be large or run the other way. The sample as a whole holds a higher share of actives than the screen did.

Biological target: Lysosomal alpha-glucosidase (Homo sapiens) (UniProt P10253)
Assay: qHTS Assay for Inhibitors and Activators of Human alpha-Glucosidase Cleavage of Glycogen;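 note: the screen sought inhibitors and activators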
Settings: recombinant GAA, glycogen substrate, Amplex Red glucose oxidase fluorescence; series mostly up to 76.3 µM
Procedure, shortened: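 Recombinant enzyme (4 nM final) with compounds titrated up to 77 uM and bovine liver glycogen (30 ug) in citrate pH 5.0, 0.01% Tween-20, 37 C 40 min. Released glucose detected by Amplex Red/glucose oxidase (Ex 573/Em 610); AC50 from Hill fits.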
Potency is the fitted concentration of half-maximal effect.

Compound | Potency
CC(CC(=O)N1CCN(c2ccccc2)CC1)c1ccccc1 (centres undefined) | inactive
CC(=O)Nc1ccc(NC(=O)CCCc2nc(-c3ccc(C(C)(C)C)cc3)no2)cc1 | inactive
O=C(CN1CCOCC1)Nc1ccccc1 | inactive
COC(=O)Nc1sc2nc(C)cc(C)c2c1-n1cccc1 | inactive
Cn1c(=O)n(C)c2cc(CNc3ccc(N4CCOCC4)c(C(=O)O)c3)ccc21 | 9.92 µM (active)
COc1ccc2c(c1)C(C)=CC(C)(C)N2C(=O)CNCc1ccc2c(c1)OCO2 | inactive
Cc1ccccc1-c1nc(CS(=O)(=O)CC(=O)Nc2cc(Cl)cc(Cl)c2)c(C)o1 | inactive
Cn1cnc([N+](=O)[O-])c1Sc1ccccc1 | inactive
S=C(NCCc1ccccc1)N1CCCCC1 | inactive
C/C(=N\Nc1nc2ccccc2[nH]1)c1cccs1 | 25.1 µM (active)
COC(=O)c1cc2occc2n1Cc1nc(-c2ccc(C)cc2)oc1C | inactive
CC(C)S(=O)(=O)c1oc(-c2ccc(F)cc2)nc1S(=O)(=O)c1ccc(F)cc1 | inactive
Cc1cc(N/N=C/c2ccccc2F)c2ccccc2n1 | inactive
CCc1ccc(NC(=O)N2CCN(c3ccccc3)CC2)cc1 | inactive
CCN(CC)S(=O)(=O)c1cc([N+](=O)[O-])ccc1NNC(=O)Nc1ccccc1 | 28.2 µM (active)
COc1ccc(-c2csc(Cc3nc(O)cs3)n2)cc1 | inactive
Oc1ccc(N2CCN(C(=S)NCc3ccccc3)CC2)cc1 | 3.16 µM (active)
Cc1cc(NC(=O)C2CCC(CNS(=O)(=O)c3ccc(Br)s3)CC2)ccc1Br (centres undefined) | inactive
Cc1cc2cc3c(N)[nH]nc3nc2cc1C | 8.91 µM (active)
COc1cc(Nc2nc(-c3ccc(OC)c(OC)c3)nc3ccccc23)cc(OC)c1 | inactive
COc1ccc(C)cc1Nc1nc(-c2c(C)[nH]c3ccccc23)cs1 | inactive
CCCc1nc2ccccc2c(=O)n1/N=C/c1ccc(O)c(O)c1 | 11.2 µM (active)
Cc1ccc(Nc2ccccc2N)cc1 | 50.1 µM (active)
CC1=C(C(=O)OCc2ccc(C)cc2)C(c2ccccc2Cl)CC(=O)N1 (centres undefined) | inactive
COc1ccccc1CNC(=O)CCn1c(=O)c2ccccc2n(CC(=O)Nc2cccc(Cl)c2)c1=O | inactive
O=C(CS(=O)(=O)c1ccc(C(F)(F)F)cn1)NNC(=O)c1ccccc1 | inactive

Compound | Potency
COc1ccccc1NC(=O)Cn1cnc2ccc(S(=O)(=O)N3CCC(C)CC3)cc2c1=O | inactive
COc1cccc(NC(=O)N(Cc2cn(C)c3ccccc23)C2CCCCCC2)c1 | inactive
Cc1cccc(OCC(=O)N(Cc2ccc(C(C)C)cc2)Cc2ccco2)c1C | inactive
CC(C)Cn1c(=O)c2ccccc2n2c(CCC(=O)N3CCN(c4cccc(Cl)c4)CC3)nnc12 | inactive
O=[N+]([O-])c1ccc(N(CCO)Cc2ccccc2)c([N+](=O)[O-])c1 | 10 µM (active)
O=C(NNC(=O)c1ccc(Cl)cc1Cl)c1cccs1 | inactive
Cn1cnc([N+](=O)[O-])c1Sc1n[nH]c(N)n1 | inactive
Cc1nn(C(C)C(=O)NCCc2ccccc2)c(=O)c2c1sc1ccccc12 (centres undefined) | inactive
Cc1ccc(-c2cc(N)n(Cc3cccc(Cl)c3)n2)cc1 | inactive
COc1cccc(C(=O)NC(=O)Nc2ccc(-c3cc(C(F)(F)F)nn3-c3ccccc3)cc2)c1 | inactive
COc1ccccc1-c1nc(SC)n[nH]1 | inactive
COc1c(O)cc2oc(-c3ccc(O)c(O)c3)cc(=O)c2c1O | 10 µM (active)
Cc1ccc(CSc2nc3cccnc3n2Cc2ccc(C(=O)NC3CC3)cc2)cc1 | inactive
COc1ccc(CNC(=O)c2ccc(NC(=O)N3CC4CCCN4c4ccccc43)cc2)cc1 (centres undefined) | 17.8 µM (active)
COc1ccc(-c2csc(Nc3ccc(O)cc3)n2)cc1 | 11.2 µM (active)
O=C(CCl)NNc1cccc(Cl)n1 | 20 µM (active)
Cc1nnc(NCc2ccccc2)c2c1nnn2Cc1ccc(F)cc1 | inactive
CCn1c2ccccc2c2cc(NC(=O)COC(=O)c3ccccc3Br)ccc21 | inactive
CCn1c(SCC(=O)N/N=C/c2ccncc2)nc2ccccc21 | inactive
CCOC(=O)c1c(NC(=O)/C(C#N)=C/c2ccccc2)sc2c1CCC2 | inactive
Oc1ccc(Br)cc1/C=N/Nc1ccccn1 | inactive
COC(=O)c1sccc1NC(=O)CCC1CCCC1 | inactive
O=c1[nH]c(=S)[nH]c2[nH]c(=S)[nH]c12 | 39.8 µM (active)
CCOc1ccc(CNC(=O)C2CCCN(S(=O)(=O)N(CC)c3ccc(OCC)cc3)C2)cc1 (centres undefined) | inactive
CCCOc1ccc(N/C=C/C(=O)C(C)(C)C)cc1 | 31.6 µM (active)
Nc1ccc(Nc2ccccc2)cc1 | inactive

Compound | Potency
Cc1ccccc1CNC(=O)CCCn1nc(C)c2sc3ccccc3c2c1=O | inactive
CN1C(=O)c2cccc3c(N)ccc(c23)C1=O | inactive
CCOC(=O)c1c(NC(=S)NC)sc2c1CCCC2 | inactive
COc1ccc(CCNC(=O)c2cc(=O)c3c(C)cc(C)cc3o2)cc1OC | inactive
CCS(=O)(=O)N1CCc2cc(C(=O)NCc3ccc(OC)cc3)ccc21 | inactive
Cc1csc(NC(=O)NC2(C(F)(F)F)Oc3ccccc3O2)n1 | 8.84 µM (active)
CCN(CC)S(=O)(=O)c1nnc(NC(=O)COc2ccccc2Cl)s1 | inactive
Cc1ccc(NNC(=O)c2cccs2)cc1Cl | 14.1 µM (active)
Cc1ccc(Nc2nnc(SCc3ccccc3)s2)cc1 | inactive
CCC(C)NC(=O)CSC1=Nc2ccccc2C2=NC(CCC(=O)NCc3ccco3)C(=O)N12 (centres undefined) | inactive
Cc1ccc(Cn2c(CCCNC(=O)C3CCCCC3)nc3ccccc32)cc1 | inactive
CCn1cc(C(=O)NCCc2ccccc2)c(=O)c2cc(S(=O)(=O)N3CCCCCC3)ccc21 | inactive
CSc1nc(Nc2ccc(F)cc2)cc(-c2ccccc2)n1 | inactive
CCS(=O)(=O)N1CCc2cc(C(=O)N3CCN(c4ccccc4OC)CC3)ccc21 | inactive
Cc1c(C(=O)N2CCCC2)oc2c1-c1nn(CC(=O)NCc3ccc(OC(C)C)cc3)cc1CC2 | inactive
Nc1ccc(-c2sc(N)nc2-c2ccccc2)cc1 | 14 µM (active)
COc1ccc(-c2cc(C(F)(F)F)nc(SCC(=O)N(C)Cc3ccccc3)n2)cc1OC | inactive
CCc1ccc(NC(=O)CCS(=O)(=O)c2cc3c(cc2Cl)NC(=O)CO3)cc1 | inactive
CCCS(=O)(=O)c1c(Nc2ccccc2C)sc(C(=O)c2ccccc2)c1N | inactive
O=C(Nc1ccc2nc(SCCOc3ccccc3Cl)sc2c1)c1ccco1 | inactive
Cc1cccc(NC(=O)N2CCC(CN3CCc4ccccc4C3)CC2)c1C | inactive
N#CCCn1ncc2ccccc21 | inactive
CCOC(=O)c1c(C)oc2ccc(N(C(=O)c3ccncc3)S(=O)(=O)c3ccc(CC)cc3)cc12 | inactive
O=C(Nc1ccccc1-c1nc2ccccc2[nH]c1=O)c1cccs1 | inactive
COc1ccc(N2CCN(c3ccc([N+](=O)[O-])cc3Cl)CC2)cc1 | inactive
COc1cc(OC)cc(C(=O)Nc2cc3nn(-c4ccccc4)nc3cc2Cl)c1 | inactive

Compound | Potency
Cc1cccc(C(=O)NCCc2nc3ccccc3n2Cc2ccccc2Cl)c1 | inactive
O=C(Nc1cc(N2CCOCC2)ncn1)NC1(C(F)(F)F)Oc2ccc(Cl)cc2O1 (centres undefined) | 11.1 µM (active)
O=C(c1ccc(C(F)(F)F)cc1)N1CCC(c2nc(-c3ccc(S(=O)(=O)N4CCCC4)cc3)no2)CC1 | inactive
COc1ccccc1C(=O)Nc1c(C(=O)N(C)Cc2ccccc2)sc2nc(C)c(Cl)c(C)c12 | inactive
Cc1cc(C)c2c(-n3cccc3)c(NC(=O)OCc3ccccc3)sc2n1 | inactive
O=C(COC(=O)c1ccccc1C(=O)N1CCN(c2ccccc2)CC1)NCc1ccccc1 | inactive
Cc1ccc(C)n1-c1nnc(N2CCC(C(=O)NCc3ccc(F)cc3)CC2)s1 | inactive
CCOC(=O)c1c(/N=C/c2cc(C)ccc2O)sc2c1CCC2 | 10 µM (active)
CC(Nc1ccc(-c2nc(-c3ccco3)no2)cc1[N+](=O)[O-])c1ccccc1 (centres undefined) | inactive
Cc1cc(C(=O)NNS(=O)(=O)c2ccccc2C(F)(F)F)nn1C(C)(C)C | inactive
Cc1ccc(CCNC(=O)C2CCN(c3nnc(-n4cccc4CNc4ccc(C)cc4)s3)CC2)cc1 | inactive
CCOc1ccc(N(CC)C(=O)c2noc3c2COc2ccc(C)cc2-3)cc1 | inactive
CCN(CCCNC(=O)c1cc2cc3cc(OC)ccc3nc2s1)c1ccccc1 | inactive
CCC1CCCCN1S(=O)(=O)c1ccc(NC(=O)c2cc(=O)c3ccccc3o2)cc1 (centres undefined) | inactive
CC/C(C)=N/Nc1nc2sc3c(c2c(=O)[nH]1)CC(C)(C)OC3 | inactive
COc1ccc(N2CCN(c3cc(C)nc4nncn34)CC2)cc1 | inactive
N#C/C=C\Oc1ccc(Cl)cc1N | 9.92 µM (active)
Cn1cnc([N+](=O)[O-])c1Nc1ccccc1O | 7.88 µM (active)
O=C(N/N=C/c1ccc(O)c(O)c1)C1c2ccccc2Oc2ccccc21 | 14.1 µM (active)
COC(=O)c1sccc1NC(=S)Nc1ccc(C)cc1 | inactive
COC(=O)c1cc(NC(=O)c2ccco2)ccc1N1CCOCC1 | inactive
COc1ccc(NC(=O)N2CCC(Cc3ccccc3)CC2)cc1 | inactive
Cc1nc2nc(NCc3cccc(Br)c3)[nH]n2c(=O)c1Cc1ccccc1 | inactive
CN(CC(=O)Nc1cccc(C(F)(F)F)c1)S(=O)(=O)c1cccs1 | inactive
COc1ccc(-c2cn3nc(N4CCCC(C(=O)NCCCOC(C)C)C4)sc3n2)cc1 (centres undefined) | inactive
CCC(=O)N1CCc2cc(S(=O)(=O)NC(CC(C)C)C(=O)NCCc3cccc(C)c3)ccc21 (centres undefined) | inactive
